Experiment [1] can be described thus: ATG_CRE_CIS: Attagene CIS-FACTORIAL HepG2 Assay for human cAMP Responsive Element (CRE) binding protein 3 (AID 2282926). Conditions: HepG2 CRE cis-reporter, Attagene multiplexed mRNA; actives raise or lower the signal. In short, it runs like this: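 Capillary electrophoresis of 6-FAM-labelled, HpaI-digested PCR products quantified reporter transcripts. These came from HepG2 transiently transfected with cis-element reporters and exposed to test chemicals for 24 hours, with DMSO defining baseline activity.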

The target of experiment [2] is Aryl hydrocarbon receptor (Homo sapiens) (UniProt P35869). The experiment is described as follows: ATG_Ahr_CIS: Attagene CIS-FACTORIAL HepG2 Assay for human Aryl Hydrocarbon Receptor (Ahr) (AID 2282930). Conditions: HepG2 AhR cis-factorial reporter transcription; actives raise or lower the signal. An outline of the steps:
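Values derive from bidirectional fitting against DMSO negative control. Underlying signal: cis-element reporter mRNA in transiently transfected HepG2, harvested 24 h post-dose and measured by RT-PCR plus capillary electrophoresis.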

Experiment [3] in a line: ATG_AP_1_CIS: Attagene CIS-FACTORIAL HepG2 Assay for human Activator Protein 1 (AP-1) (AID 2282931). Conditions: HepG2 Attagene cis-factorial AP-1 reporter mRNA; actives raise or lower the signal. In short, it runs like this:
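Fluorescence of labelled PCR fragments separated by capillary electrophoresis gives reporter mRNA levels. HepG2 with transfected cis-regulated reporter units, 24 h exposure; DMSO serves as baseline for bidirectional curve fits.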

A short description of experiment [4]: ATG_BRE_CIS: Attagene CIS-FACTORIAL HepG2 Assay for human Bone Morphogenetic Protein (BMP) Response Element (BRE) (AID 2282933). Conditions: HepG2 BMP response element reporter, Attagene transcription factor profiling; actives raise or lower the signal. An outline of the steps: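 Endogenous transcription factor activity at a BMP response element was monitored in transfected HepG2 cells 24 h after dosing. Fluorescent RT-PCR products were resolved by capillary electrophoresis, and activity was fitted in both directions versus DMSO.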

A short description of experiment [5]: ATG_E_Box_CIS: Attagene CIS-FACTORIAL HepG2 Assay for human Enhancer Box (E-box) (AID 2282936). Conditions: HepG2 E-box cis-reporter transcription, actives raise or lower the signal. In short, it runs like this:
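Endogenous transcription factor activity was sensed in human HepG2 liver cells through transfected cis-promoter reporter units. After 24 h of dosing, total RNA was reverse-transcribed and reporter cDNA resolved by capillary electrophoresis.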

Experiment [6] is described as follows: ATG_M_19_CIS: Attagene CIS-FACTORIAL HepG2 Assay for M19 Transcription Factor (Internal Marker) (AID 2282939). Conditions: HepG2 Attagene CIS-FACTORIAL M19 internal marker reporter; actives raise or lower the signal. In short, it runs like this: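 Background-control endpoint from a multiplexed HepG2 reporter panel. Cells carrying cis-regulated reporter constructs are treated 24 h, then reporter transcripts are amplified, fluorescently labelled and sized by capillary electrophoresis. DMSO defines baseline.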

Experiment [7] is described as follows: ATG_GLI_CIS: Attagene CIS-FACTORIAL HepG2 Assay for human Zinc Finger Protein GLI1 (AID 2282945). The following applies: HepG2, Attagene cis-factorial reporter mRNA, GLI element; actives raise or lower the signal. In short, it runs like this: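 HepG2 cells transiently transfected with cis-promoter multiplexed reporter units report endogenous transcription factor activity. After 24 h chemical exposure, reporter mRNA was quantified by RT-PCR, 6-FAM labelling, HpaI digestion and capillary electrophoresis, with bidirectional fitting against DMSO.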

Experiment [8] is described as follows: ATG_M_06_CIS: Attagene CIS-FACTORIAL HepG2 Assay for M06 Transcription Factor (Internal Marker) (AID 2282950). The following applies: HepG2 Attagene CIS-FACTORIAL M06 internal marker reporter; actives raise or lower the signal. In short, it runs like this: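 Steps: transfect HepG2 with multiplexed cis-element reporter constructs; dose chemical 24 h; extract RNA with DNase treatment; reverse-transcribe, PCR-amplify, 6-FAM label, HpaI digest; separate fragments by capillary electrophoresis. Activity fitted both directions versus DMSO.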

In experiment [9] the target is Hepatocyte nuclear factor 6 (Homo sapiens) (UniProt Q9UBC0). Kind of experiment: ATG_HNF6_CIS: Attagene CIS-FACTORIAL HepG2 Assay for human Hepatocyte Nuclear Factor 6 (HNF6) (AID 2282952). The following applies: HepG2 Attagene cis-factorial HNF6 reporter transcription; actives raise or lower the signal. In short, it runs like this: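 Activity values derive from bidirectional fitting against DMSO of reporter mRNA levels, measured by capillary electrophoresis of labelled RT-PCR products from HepG2 cells exposed 24 h.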

For experiment [10], the target named is Heat shock factor protein 1 (Homo sapiens) (UniProt Q00613). Kind of experiment: ATG_HSE_CIS: Attagene CIS-FACTORIAL HepG2 Assay for human Heat Shock Transcription Factor 1 (HSE) (AID 2282953). Conditions: HepG2 HSE cis-reporter, Attagene RNA transcription; actives raise or lower the signal. An outline of the steps:
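Cells were transfected with cis-element-driven reporter constructs, dosed for 24 h, then total RNA was reverse-transcribed and reporter cDNA amplified, FAM-labelled and digested with HpaI. Fragments were resolved by capillary electrophoresis; gain or loss was fitted against DMSO.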

The nature of experiment [11]: ATG_TA_CIS: Attagene CIS-FACTORIAL HepG2 Assay for human TA Basal Promoter (AID 2282964). The following applies: HepG2 Attagene CIS-factorial TA basal promoter reporter; actives raise or lower the signal. An outline of the steps:
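Steps: transfect HepG2 with MRTUs; dose 24 h; isolate RNA, DNase-treat, reverse-transcribe; PCR and FAM-label reporter cDNA; digest with HpaI 2h at 37 C; run capillary electrophoresis. Activity fitted both directions against DMSO.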

Experiment [12] is described as follows: ATG_VDRE_CIS: Attagene CIS-FACTORIAL HepG2 Assay for human Vitamin D Receptor Element (VDRE) (AID 2282968). Conditions: HepG2 VDRE cis-reporter transcription, actives raise or lower the signal. An outline of the steps: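 Steps: transfect HepG2 with multiple reporter transcription units; dose chemicals 24 h; isolate RNA; RT-PCR; label with 6-FAM primer extension; HpaI digest; capillary electrophoresis. Curves fitted both directions against DMSO.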

In experiment [13] the target is X-box-binding protein 1 (Homo sapiens) (UniProt P17861). The experiment is described as follows: ATG_Xbp1_CIS: Attagene CIS-FACTORIAL HepG2 Assay for human X-box Binding Protein 1 (XBP1) (AID 2282972). Conditions: HepG2 XBP1 cis-element reporter, Attagene multiplex; actives raise or lower the signal. An outline of the steps: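 Changes in reporter transcript abundance, read by RT-PCR and capillary electrophoresis, reflect endogenous transcription factor activity. Transfected HepG2 cells received compound for 24 hours; DMSO defined baseline for bidirectional analysis.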

The target of experiment [14] is Nuclear respiratory factor 1 (Homo sapiens) (UniProt Q16656). Kind of experiment: ATG_NRF1_CIS: Attagene CIS-FACTORIAL HepG2 Assay for human Nuclear Respiratory Factor 1 (NRF1) Orphan Gene (AID 2282987). The following applies: HepG2 NRF1 cis-element reporter, Attagene multiplex; actives raise or lower the signal. In short, it runs like this:
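Human hepatoma HepG2 cells carrying transfected promoter-regulated reporter units were incubated with test chemicals for 24 h. Reporter transcripts were measured by RT-PCR plus capillary electrophoresis, and endpoints derived by bidirectional fitting with DMSO as baseline.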

Experiment [15] concerns the target Myc proto-oncogene protein (Homo sapiens) (UniProt P01106). The experiment is described as follows: ATG_Myc_CIS: Attagene CIS-FACTORIAL HepG2 Assay for human Myelocytomatosis (Myc) Proto-Oncogene Transcription Factor (AID 2282990). Conditions: HepG2, Attagene cis-reporter transcription factor activity; actives raise or lower the signal. In short, it runs like this:
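Multiplexed cis-reporter transcription in HepG2 cells after 24 h chemical treatment. Reporter mRNA measured by RT-PCR and capillary electrophoresis fluorescence; activity fitted bidirectionally against DMSO control.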

Experiment [16] is described as follows: ATG_NRF2_ARE_CIS: Attagene CIS-FACTORIAL HepG2 Assay for human Nuclear Factor Erythroid 2 Related Factor 2 (NFR2) response to Antioxidant Response Elements (ARE) (AID 2282992). Conditions: HepG2 Attagene ARE/NRF2 reporter, transcription factor activity; actives raise or lower the signal. An outline of the steps: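 Using transiently transfected HepG2 cells exposed for 24 h, reporter mRNA levels were determined by RT-PCR with fluorescent primer extension and capillary electrophoresis, analysed for gain or loss of signal against DMSO.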

The nature of experiment [17]: ATG_Oct_MLP_CIS: Attagene CIS-FACTORIAL HepG2 Assay for human Octamer-Binding Transcription Factor (Oct) (AID 2282993). The following applies: HepG2 Attagene cis-factorial Oct reporter, mRNA; actives raise or lower the signal. An outline of the steps:
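Multiplexed cis-reporter assay in human liver HepG2 cells, 24 h incubation. Reporter RNA amplified and labelled, then resolved by capillary electrophoresis; DMSO serves as negative control and baseline.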

For experiment [18], the target named is Cellular tumor antigen p53 (Homo sapiens) (UniProt P04637). Kind of experiment: ATG_p53_CIS: Attagene CIS-FACTORIAL HepG2 Assay for human p53 Transcription Factor (AID 2282994). The following applies: HepG2 p53 cis-element reporter, Attagene mRNA; actives raise or lower the signal. An outline of the steps:
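In HepG2 cells, reporter transcription units under cis-regulatory promoters were transiently introduced. Following 24 h treatment, RNA was processed to labelled, digested cDNA fragments read by capillary electrophoresis; fitting was bidirectional versus DMSO.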

Experiment [19] concerns the target Hypoxia-inducible factor 1-alpha (Homo sapiens) (UniProt Q16665). The experiment is described as follows: ATG_HIF1a_CIS: Attagene CIS-FACTORIAL HepG2 Assay for human Hypoxia Inducible Factor 1 (HIF1A) (AID 2282951). The following applies: HepG2 Attagene cis-factorial HIF1a reporter transcription; actives raise or lower the signal. An outline of the steps: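 HepG2, transient cis-reporter library, 24 h dosing. RNA → RT (oligo dT) → PCR → 6-FAM primer extension → HpaI → CE. Bidirectional curve fit vs DMSO.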

Experiment [20] concerns the target CCAAT/enhancer-binding protein beta (Homo sapiens) (UniProt P17676). Kind of experiment: ATG_C_EBP_CIS: Attagene CIS-FACTORIAL HepG2 Assay for human CCAAT/Enhancer Binding Protein (C/EBP) beta (AID 2282927). Conditions: HepG2 Attagene cis-factorial transcription factor reporter; actives raise or lower the signal. An outline of the steps:
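Following a 24 h incubation with test chemical, transfected HepG2 cells yielded RNA whose reporter transcripts were quantified by RT-PCR and fluorescent capillary electrophoresis, with DMSO serving as baseline for bidirectional fitting.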

As usually defined, the AC50 is the midpoint of the concentration-response curve, whichever way the signal moves.

Calls of active or inactive are those of the source. Rule for the calls: active = hit-call score of the fitted dose curve at least 0.9, where 1 is the maximum; inactive = score below 0.9.

Chain of Nuclear respiratory factor 1 (Homo sapiens) (Q16656 whole entry, looked up): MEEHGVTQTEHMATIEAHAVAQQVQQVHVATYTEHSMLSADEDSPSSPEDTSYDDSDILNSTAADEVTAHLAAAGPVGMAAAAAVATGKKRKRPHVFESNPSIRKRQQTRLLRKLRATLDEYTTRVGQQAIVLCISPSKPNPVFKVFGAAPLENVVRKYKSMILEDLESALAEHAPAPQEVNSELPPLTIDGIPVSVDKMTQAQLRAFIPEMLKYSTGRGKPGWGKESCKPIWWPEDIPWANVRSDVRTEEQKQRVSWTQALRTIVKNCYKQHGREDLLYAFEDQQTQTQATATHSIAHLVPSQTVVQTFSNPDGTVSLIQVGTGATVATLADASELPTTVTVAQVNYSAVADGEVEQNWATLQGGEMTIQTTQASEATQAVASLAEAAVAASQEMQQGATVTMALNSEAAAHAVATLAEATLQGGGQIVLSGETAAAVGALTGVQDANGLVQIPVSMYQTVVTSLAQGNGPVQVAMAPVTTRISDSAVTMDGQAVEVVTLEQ
Chain of X-box-binding protein 1 (Homo sapiens) (P17861 whole entry, looked up): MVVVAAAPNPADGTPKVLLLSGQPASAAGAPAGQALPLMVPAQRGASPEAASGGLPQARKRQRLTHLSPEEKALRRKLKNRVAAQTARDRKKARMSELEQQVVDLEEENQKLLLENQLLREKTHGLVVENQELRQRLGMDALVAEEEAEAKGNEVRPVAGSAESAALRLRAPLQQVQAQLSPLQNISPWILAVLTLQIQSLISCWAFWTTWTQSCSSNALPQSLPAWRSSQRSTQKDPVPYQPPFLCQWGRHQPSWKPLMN
Chain of Myc proto-oncogene protein (Homo sapiens) (P01106 whole entry, looked up): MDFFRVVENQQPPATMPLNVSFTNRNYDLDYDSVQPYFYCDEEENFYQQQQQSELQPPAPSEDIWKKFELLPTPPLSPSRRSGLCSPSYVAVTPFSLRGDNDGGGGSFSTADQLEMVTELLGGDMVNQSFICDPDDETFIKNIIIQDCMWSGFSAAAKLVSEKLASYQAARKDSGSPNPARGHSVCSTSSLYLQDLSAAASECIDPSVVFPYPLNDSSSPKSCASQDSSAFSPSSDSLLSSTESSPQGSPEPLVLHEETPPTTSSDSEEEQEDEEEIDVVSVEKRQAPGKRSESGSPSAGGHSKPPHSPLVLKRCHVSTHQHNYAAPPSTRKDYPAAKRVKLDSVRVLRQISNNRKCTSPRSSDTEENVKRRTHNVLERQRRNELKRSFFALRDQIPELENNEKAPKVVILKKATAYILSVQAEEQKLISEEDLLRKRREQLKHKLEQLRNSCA
Chain of Hypoxia-inducible factor 1-alpha (Homo sapiens) (Q16665 whole entry, looked up): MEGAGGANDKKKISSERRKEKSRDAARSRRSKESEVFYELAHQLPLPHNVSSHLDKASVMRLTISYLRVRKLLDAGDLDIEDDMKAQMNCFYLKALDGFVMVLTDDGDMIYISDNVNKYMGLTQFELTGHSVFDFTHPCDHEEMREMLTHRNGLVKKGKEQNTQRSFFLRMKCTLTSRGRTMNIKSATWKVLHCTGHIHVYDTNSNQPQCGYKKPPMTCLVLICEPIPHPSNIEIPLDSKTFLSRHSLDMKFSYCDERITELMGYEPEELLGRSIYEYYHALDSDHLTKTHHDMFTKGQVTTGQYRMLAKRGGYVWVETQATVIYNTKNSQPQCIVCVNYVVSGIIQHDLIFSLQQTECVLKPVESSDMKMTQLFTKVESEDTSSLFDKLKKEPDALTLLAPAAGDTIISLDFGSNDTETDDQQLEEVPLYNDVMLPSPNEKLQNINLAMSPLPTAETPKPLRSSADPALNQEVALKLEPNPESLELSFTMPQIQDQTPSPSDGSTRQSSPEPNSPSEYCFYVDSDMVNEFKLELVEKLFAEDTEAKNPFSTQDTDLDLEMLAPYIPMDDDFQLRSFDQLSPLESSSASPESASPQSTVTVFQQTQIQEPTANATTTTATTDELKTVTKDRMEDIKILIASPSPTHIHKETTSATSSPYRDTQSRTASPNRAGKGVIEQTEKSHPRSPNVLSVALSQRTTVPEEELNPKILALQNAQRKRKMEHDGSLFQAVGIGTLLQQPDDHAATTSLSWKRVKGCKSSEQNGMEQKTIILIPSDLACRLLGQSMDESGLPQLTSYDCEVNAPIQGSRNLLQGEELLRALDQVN
Chain of Aryl hydrocarbon receptor (Homo sapiens) (P35869 whole entry, looked up): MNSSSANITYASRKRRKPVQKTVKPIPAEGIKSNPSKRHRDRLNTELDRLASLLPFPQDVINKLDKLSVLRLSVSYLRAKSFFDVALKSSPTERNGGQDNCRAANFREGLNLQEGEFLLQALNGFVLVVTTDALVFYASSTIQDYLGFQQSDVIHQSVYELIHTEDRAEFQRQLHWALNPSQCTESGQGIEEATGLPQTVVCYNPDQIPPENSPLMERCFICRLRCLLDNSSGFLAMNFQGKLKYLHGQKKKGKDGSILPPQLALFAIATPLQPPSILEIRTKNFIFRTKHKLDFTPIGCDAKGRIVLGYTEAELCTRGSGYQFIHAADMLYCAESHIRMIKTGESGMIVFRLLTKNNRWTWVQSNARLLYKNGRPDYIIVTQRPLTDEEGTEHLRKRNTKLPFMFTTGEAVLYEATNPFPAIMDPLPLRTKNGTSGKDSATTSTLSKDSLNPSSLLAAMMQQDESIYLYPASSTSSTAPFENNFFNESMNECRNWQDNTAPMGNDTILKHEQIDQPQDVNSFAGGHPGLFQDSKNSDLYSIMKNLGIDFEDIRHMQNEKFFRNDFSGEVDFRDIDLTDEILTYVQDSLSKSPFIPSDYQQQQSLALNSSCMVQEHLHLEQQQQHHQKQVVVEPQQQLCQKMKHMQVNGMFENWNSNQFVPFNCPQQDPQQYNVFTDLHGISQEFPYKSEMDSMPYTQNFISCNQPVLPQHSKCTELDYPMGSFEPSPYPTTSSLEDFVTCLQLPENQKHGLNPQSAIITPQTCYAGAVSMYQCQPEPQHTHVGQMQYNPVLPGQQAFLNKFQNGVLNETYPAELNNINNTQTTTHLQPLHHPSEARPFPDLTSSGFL
Chain of Cellular tumor antigen p53 (Homo sapiens) (P04637 whole entry, looked up, the tested form may be a part): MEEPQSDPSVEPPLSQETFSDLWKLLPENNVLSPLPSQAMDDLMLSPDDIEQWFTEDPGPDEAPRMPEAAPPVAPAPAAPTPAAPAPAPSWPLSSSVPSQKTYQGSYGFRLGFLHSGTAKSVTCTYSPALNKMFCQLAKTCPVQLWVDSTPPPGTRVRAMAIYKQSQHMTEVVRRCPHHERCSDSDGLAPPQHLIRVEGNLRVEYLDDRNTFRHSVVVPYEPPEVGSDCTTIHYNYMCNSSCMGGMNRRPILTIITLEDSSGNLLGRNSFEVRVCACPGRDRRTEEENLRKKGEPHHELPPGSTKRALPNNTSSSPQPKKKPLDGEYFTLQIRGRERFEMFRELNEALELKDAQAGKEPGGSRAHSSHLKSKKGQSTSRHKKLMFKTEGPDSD
Chain of Hepatocyte nuclear factor 6 (Homo sapiens) (Q9UBC0 whole entry, looked up): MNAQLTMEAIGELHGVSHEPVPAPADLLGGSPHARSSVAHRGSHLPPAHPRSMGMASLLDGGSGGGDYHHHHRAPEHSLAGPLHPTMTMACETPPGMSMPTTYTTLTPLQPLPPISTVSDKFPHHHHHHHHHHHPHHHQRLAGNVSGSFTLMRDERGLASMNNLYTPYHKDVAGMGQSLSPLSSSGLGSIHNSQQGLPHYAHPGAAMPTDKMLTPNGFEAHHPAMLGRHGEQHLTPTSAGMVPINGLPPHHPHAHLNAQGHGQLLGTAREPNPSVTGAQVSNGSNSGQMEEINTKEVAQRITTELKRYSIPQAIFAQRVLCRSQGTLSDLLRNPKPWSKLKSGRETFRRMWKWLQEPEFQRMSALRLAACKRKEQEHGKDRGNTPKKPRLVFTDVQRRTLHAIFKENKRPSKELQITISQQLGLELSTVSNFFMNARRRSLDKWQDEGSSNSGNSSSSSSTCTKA
Chain of Heat shock factor protein 1 (Homo sapiens) (Q00613 whole entry, looked up, the tested form may be a part): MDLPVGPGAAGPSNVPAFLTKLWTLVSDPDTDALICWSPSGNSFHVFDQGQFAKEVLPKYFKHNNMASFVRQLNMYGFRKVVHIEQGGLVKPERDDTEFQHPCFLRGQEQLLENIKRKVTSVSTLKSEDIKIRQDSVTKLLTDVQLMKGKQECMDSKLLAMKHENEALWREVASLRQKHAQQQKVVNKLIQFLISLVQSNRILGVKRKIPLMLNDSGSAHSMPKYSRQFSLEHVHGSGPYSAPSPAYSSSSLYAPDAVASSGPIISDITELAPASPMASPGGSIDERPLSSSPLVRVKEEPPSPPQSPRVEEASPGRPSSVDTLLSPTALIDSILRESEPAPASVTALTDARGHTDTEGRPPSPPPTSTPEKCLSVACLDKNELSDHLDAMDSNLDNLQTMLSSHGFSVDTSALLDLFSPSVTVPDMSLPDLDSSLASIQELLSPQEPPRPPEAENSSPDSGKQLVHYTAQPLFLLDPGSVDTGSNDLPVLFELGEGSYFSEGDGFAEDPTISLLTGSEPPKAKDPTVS
Chain of CCAAT/enhancer-binding protein beta (Homo sapiens) (P17676 whole entry, looked up): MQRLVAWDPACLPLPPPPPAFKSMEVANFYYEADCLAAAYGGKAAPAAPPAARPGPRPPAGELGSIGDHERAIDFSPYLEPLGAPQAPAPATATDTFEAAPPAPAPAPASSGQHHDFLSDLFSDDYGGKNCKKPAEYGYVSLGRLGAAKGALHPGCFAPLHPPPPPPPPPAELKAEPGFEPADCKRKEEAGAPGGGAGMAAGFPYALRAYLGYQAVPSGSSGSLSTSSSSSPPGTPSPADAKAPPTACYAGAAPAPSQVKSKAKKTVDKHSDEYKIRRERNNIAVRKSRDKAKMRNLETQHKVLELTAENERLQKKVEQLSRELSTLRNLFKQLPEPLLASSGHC

For `C[C@]12CC[C@H](O)C[C@H]1CC[C@@H]1[C@@H]2C[C@@H](O)[C@]2(C)[C@@H](C3=CC(=O)OC3)CC[C@]12O`, the AC50 was 3.11 µM (active) in [1]; 3.46 µM (active) in experiment [3]; 5.31 µM (active) in experiment [9]; 2.96 µM (active) in [10]; 2.08 µM (active) in experiment [12]; 3.98 µM (active) in experiment [13]. Besides, the half-maximal activity concentration (AC50) in experiment [14] was 5.24 µM (active); in [17], 2.08 µM (active). For the same compound, the call in [2], in experiment [4], in experiment [5], in experiment [6], in experiment [7] and in experiment [8] was inactive. Also, the call in experiment [11], in experiment [15], in [16] and in experiment [18] was inactive.
`CCCCNP(N)(N)=S`: the compound was classed as inactive in [1], in experiment [5], in experiment [7], in [8], in [19] and in experiment [9]. Moreover, the call in experiment [10], in experiment [12], in [13], in experiment [15], in experiment [16] and in [17] was inactive. Moreover, in experiment [18], the call was inactive.
As for `Nc1ccccc1`, the result in experiment [1], in experiment [20], in experiment [3], in [4], in experiment [6] and in [8] was inactive. In addition, the compound was called inactive in [19], in experiment [9], in experiment [10], in [11], in [12] and in experiment [13]. The compound was classed as inactive in [14], in experiment [15], in experiment [16], in experiment [17] and in [18].
As to `CCNCC`, the outcome in experiment [1], in experiment [2], in [3], in [4], in experiment [6] and in experiment [7] was inactive. Further, the compound was classed as inactive in experiment [8], in experiment [19], in experiment [9], in experiment [10], in experiment [11] and in experiment [12]. Besides, the compound was called inactive in experiment [13], in experiment [14], in [15], in [16] and in [17].
For the compound `CC1(C)C(=O)NC(=O)NC1=O`, the outcome in experiment [1], in experiment [2], in [3], in experiment [5], in experiment [6] and in [7] was inactive. For the same compound, the compound was called inactive in experiment [8], in [19], in experiment [9], in experiment [10], in experiment [11] and in [12]. The compound was classed as inactive in experiment [13], in experiment [14], in experiment [15], in experiment [16], in experiment [17] and in experiment [18].
With `O=P(O)(Oc1ccccc1)Oc1ccccc1`, the outcome in experiment [20], in experiment [2], in experiment [3], in [4], in experiment [5] and in [6] was inactive. The result in experiment [7], in [8], in experiment [19], in experiment [9], in [10] and in [11] was inactive. The compound was called inactive in experiment [12], in [13], in experiment [15], in [16], in experiment [17] and in experiment [18].
On to `CCC1CCC(=O)O1` (stereo not drawn), for which the compound was classed as inactive in experiment [1], in [3], in experiment [4], in experiment [5], in experiment [6] and in experiment [7]. Moreover, the result in experiment [8], in experiment [19], in experiment [9], in experiment [10], in experiment [11] and in [12] was inactive. Also, the compound was classed as inactive in experiment [13], in [14], in experiment [15], in experiment [16] and in [17].

(Values after PubChem BioAssay (EPA / NIEHS).)
